Unmarked numbers belong to inactive results. Results filed as inconclusive are left out. Active and inactive are the calls of the source. Calls come from the whole dose curve; as a rule, active = well fitted curve in the direction sought with a large enough effect; inconclusive = small, poorly fitted or top-dose-only effect, or another doubt; inactive = no such curve, though single readings can be large; an effect the other way counts as inactive or inconclusive.

From PubChem BioAssay (NCATS) come the findings set out here.

Assay [1] deals with Glutathione peroxidase 1 (Homo sapiens) (UniProt P07203). As to the kind of experiment: Primary qHTS Assay for Inhibitors of Recombinant Selenoprotein Glutathione Peroxidase 1 (GPX1) (AID 1845191). For activity, negative = inhibition: % is set by controls: 0 for no effect and ±100 for the full control effect. Note: nearly all actives have a fitted effect of over 65% in size. The procedure, abridged:
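Recombinant GPX1 (10 nM final) was preincubated with compound for 30 min at room temperature, then reacted with 1 mM GSH, 0.5 mM CHP, 0.5 mM NADPH and 100 nM glutathione reductase; NADPH fluorescence (340/450 nm) was read at 0 and 15 min.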

In assay [2] the target is Phospholipid hydroperoxide glutathione peroxidase GPX4 (Homo sapiens) (UniProt P36969). As to the kind of experiment: Primary qHTS Assay for Inhibitors of Recombinant Selenoprotein Glutathione Peroxidase 4 (GPX4) (AID 1845192). For activity change, negative = inhibition: series mostly up to about 50 µM; % is set by controls: 0 for no effect and ±100 for the full control effect. Note: nearly all actives have a fitted effect of over 65% in size. The method, boiled down:
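GR-coupled readout: 100 nM GR, 1 mM GSH, 0.5 mM NADPH; NADPH fluorescence (ex 340/em 450 nm) read at t=0 and after 15 min RT. GPX4 200 nM, preincubated 30 min with compound; substrate 0.5 mM CHP.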
For orientation: qHTS replaces the single test concentration by a dilution series.

For assay [3], the target named is Luciferin 4-monooxygenase (Photinus pyralis) (UniProt P08659). As to the kind of experiment: Primary firefly luciferase (FLuc) qHTS assay for identification of artifact compounds. (AID 1845220).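 For activity change, negative = inhibition: series mostly up to about 54 µM; plate controls were DMSO vehicle for no effect and no enzyme for full effect.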 Note: nearly all actives have a fitted effect of over 60% in size. Note: potency is the fitted concentration of half-maximal effect. The method, boiled down:
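Reaction readout was CCD-imaged luminescence, taken 5 min after adding 10 nM purified firefly enzyme to compound-treated wells holding 10 uM luciferin and ATP in pH 7.6 buffer.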

Assay [4] can be described thus: Primary fluorescence-based thiol-reactive (MSTI) qHTS assay for identification of artifact compounds. (AID 1845221).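 For activity change, negative = thiol reactive: series mostly up to about 54 µM; thiol-reactive compounds lower the probe fluorescence signal.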 Note: nearly all actives have a fitted effect of over 65% in size. Note: potency is the fitted concentration of half-maximal effect. The method, boiled down:
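Probe: MSTI 4 uM, PBS pH 7.4, 2% DMSO. Incubation 1 h, RT, light-protected. Readout fluorescence 525/598 nm.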

Assay [5] has as its system Nanoluciferase (engineered Oplophorus gracilirostris luciferase). As to the kind of experiment: Primary Nanoluciferase (NLuc) qHTS assay for identification of artifact compounds. (AID 1845222).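 Note: NLuc secreted into diluted conditioned medium of S16 cells; series mostly up to about 54 µM; 0% = DMSO and -100% = no enzyme.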 The method, boiled down: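 Concentration-response data were obtained by luminescence after 5 min with Nano-Glo substrate at 1:100. The enzyme was diluted S16 NLuc-expressing cell medium, preincubated with compound for 15 min at RT. Curves were fitted with a 4-parameter Hill model.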

The nature of assay [6]: Primary redox qHTS assay for identification of artifact compounds. (AID 1845223).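 Note: 0% = DMSO and 100% = reference compound.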 The procedure, abridged:
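Amplex Red (25 uM) and HRP (250 mU/mL) in HBSS, with compounds for 15 min, then 250 uM DTT for 30 min, room temperature, dark. Fluorescence 525/598 nm read; normalized to DMSO and 10 uM DA3003; Hill fit.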

Glutathione peroxidase 1 (Homo sapiens), sequence (P07203 whole entry, looked up): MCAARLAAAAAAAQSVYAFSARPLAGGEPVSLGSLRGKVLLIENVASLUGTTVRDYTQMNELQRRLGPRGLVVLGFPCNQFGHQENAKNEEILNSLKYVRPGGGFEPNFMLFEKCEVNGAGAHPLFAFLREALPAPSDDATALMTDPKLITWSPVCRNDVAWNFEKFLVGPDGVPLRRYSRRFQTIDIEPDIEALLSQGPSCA
Phospholipid hydroperoxide glutathione peroxidase GPX4 (Homo sapiens), sequence (P36969 whole entry, looked up): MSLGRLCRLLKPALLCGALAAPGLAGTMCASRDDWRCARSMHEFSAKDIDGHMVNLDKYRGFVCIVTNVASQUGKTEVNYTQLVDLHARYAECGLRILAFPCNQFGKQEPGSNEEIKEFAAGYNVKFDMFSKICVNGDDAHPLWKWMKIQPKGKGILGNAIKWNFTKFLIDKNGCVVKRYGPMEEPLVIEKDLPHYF

As to `CC(=O)NC1CC(=O)C23C(=O)NC(Cc4c[nH]c5ccccc45)C2C(C)=C(C)C(O)C3/C=C/CC(C)/C=C(/C)C(O)C1O` (configuration not stated), the Potency entry in assay [1], in assay [2], in assay [3], in assay [4], in assay [5] and in assay [6] was “inactive” throughout.

As to `C=C1[C@@H]2CC[C@@]3(C)[C@H](c4ccoc4)OC(=O)C[C@]13O[C@H]1CC(=O)C(C)(C)[C@H](C(O)C(=O)OC)[C@]12C` (some centres not stated), the Potency entry in assay [1], in assay [2], in assay [3], in assay [4] and in assay [6] was “inactive” in each case.

Take `Nc1ccc(-n2nc(C(F)(F)F)cc2C(F)(F)F)cc1`: the Potency result in assay [1], in assay [2], in assay [3], in assay [4], in assay [5] and in assay [6] was “inactive” in each case.

For `CC1(C)CC=C(C#Cc2ccccc2)c2cc(/C=C/c3ccc(C(=O)O)cc3)ccc21`, the Potency result in assay [1], in assay [2], in assay [4], in assay [5] and in assay [6] was “inactive” throughout. In addition, in assay [3], the Potency is 10.7 µM (active).

For `COc1cc(C2CC(=O)Nc3c2cc(Br)c2ccccc32)cc(OC)c1OC` (configuration not stated), the Potency entry in assay [1], in assay [2], in assay [3], in assay [4], in assay [5] and in assay [6] was “inactive” in each case.

For `CC1(C)CC[C@]2(C(=O)OC3OC(CO)C(O)C(O)C3O)CC[C@]3(C)C(=CCC4[C@@]5(C)C[C@@H](O)[C@H](OC6OC(C(=O)O)C(O)C(O)C6O)C(C)(C)C5CC[C@]43C)[C@@H]2C1` (some centres not stated), the Potency result in assay [1] and in assay [2] was “inactive” in each case. The activity change, negative = inhibition in assay [3] was -3.02% [at 11.6 µM]. Besides, the activity change, negative = thiol reactive in assay [4] was 309% [at 11.5 µM]. The activity, negative = inhibition in assay [5] was 1.92% [at 11.6 µM]. Further, the redox activity (% of DA3003) in assay [6] is 1.95% [at 11.5 µM].

`CC(=O)OC1CCC2(C)C(CCC3(C)C2CC=C2C4CC(C)(C)CCC4(C)CCC23C)C1(C)C(=O)O` (configuration not stated): the Potency entry in assay [1], in assay [2], in assay [3], in assay [4], in assay [5] and in assay [6] was “inactive” in each case.

As for `CC(=O)/C=C/[C@H]1[C@](C)(O)[C@@H](O)[C@H](O)C2C(C)(C)CCC[C@@]21C` (some centres not stated), the Potency entry in assay [1], in assay [2], in assay [3], in assay [4], in assay [5] and in assay [6] was “inactive” in each case.

Turning to `CC1OC(O[C@@H]2[C@H](O)[C@@H](OC3OC(CO)C(O)C(O)C3O)[C@H](OC(=O)[C@]34CCC(C)(C)C[C@H]3C3=CCC5[C@@]6(C)CC[C@H](O[C@@H]7O[C@H](C(=O)O)[C@@H](O)[C@H](O[C@@H]8OC[C@@H](O)[C@H](O)[C@H]8O)[C@H]7O[C@@H]7O[C@H](CO)[C@H](O)[C@H](O)[C@H]7O)[C@@](C)(C=O)C6CC[C@@]5(C)[C@]3(C)C[C@H]4O)O[C@@H]2C)C(O)C(O)C1OC1OCC(O)C(O)C1O` (some centres not stated), the Potency result in assay [1] and in assay [2] was “inactive” throughout. Further, the activity change, negative = inhibition in assay [3] is 1.16% [at 6.45 µM]. Moreover, the activity change, negative = thiol reactive in assay [4] was 299% [at 6.41 µM]. The activity, negative = inhibition in assay [5] was 0% [at 6.45 µM]. Moreover, in assay [6], the redox activity (% of DA3003) was -1.5% [at 6.41 µM].

Turning to `CC(NC(=O)[C@H](Cc1ccccc1)NC(=O)OCc1ccccc1)C(=O)CF` (some centres not stated), the Potency result in assay [1], in assay [2], in assay [3], in assay [4], in assay [5] and in assay [6] was “inactive” in each case.

As for `CC1=CC(=O)[C@]2(O[C@@H]3O[C@@H](C)[C@H](O)[C@@H](O)[C@H]3O)C=CO[C@@H](O[C@@H]3O[C@H](CO)[C@@H](O)[C@H](O)[C@H]3O)[C@H]12`, the Potency result in assay [1], in assay [2], in assay [3], in assay [5] and in assay [6] was “inactive” throughout. The Potency in assay [4] was 5.82 µM (active).

`CC(C)/C=C1/NC(=O)C(C(C)C)n2c1nc1c(O)cccc1c2=O` (configuration not stated): the Potency entry in assay [1], in assay [2], in assay [3], in assay [4], in assay [5] and in assay [6] was “inactive” in each case.

In the case of `Cn1nccc1-c1ccccc1Oc1ccc(S(=O)(=O)Nc2nccs2)cc1C#N`, the Potency result in assay [1], in assay [2], in assay [3], in assay [4] and in assay [6] was “inactive” each time.

As for `CC1C(O)C(O)C2C(C(=O)OCCc3ccc(O)cc3)=COC(O[C@@H]3O[C@H](CO)[C@@H](O)[C@H](O)[C@H]3O)C12` (some centres not stated), the Potency result in assay [1], in assay [2], in assay [3], in assay [5] and in assay [6] was “inactive” in each case. In addition, the Potency in assay [4] is 1.84 µM (active).
